# Measured values as given in PubChem BioAssay.
# A number with no mark means an inactive call. Activity calls are given as the source filed them.
# Assay: growth effects on S. cerevisiae YJM789 – YJM789 clinical isolate, OD600, 24 h, basal, primary screen (AID 1089);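 further: growth of clinical yeast isolate S. cerevisiae YJM 789 seeded 1000 cells per well; test concentration not given here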
# Conditions: higher = more signal, called active from +8 up or from −8 down
row,SMILES,z-score
1,O=c1cccc(CCc2ccccc2)o1,-0.951
2,COc1ccc([Si](C)(C)[C@H]2[C@H](CCn3cc(CCO)nn3)O[C@@]3(C(=O)N(Cc4ccc(N5CCOC5=O)cc4)c4ccccc43)[C@@H]2C)cc1,1.02
3,C=CC[C@@H](OC(=O)Nc1ccc(OC)cc1)c1ccc(O)c2ccccc12,-23.6 (active)
4,CC(c1ccccc1)C(O)C1C=CC2C(=O)NC(=O)C2N1Nc1ccccn1 (stereo unspecified),0.978
5,CC(C)CNC(=O)[C@@H]1c2ccccc2C(=O)N(Cc2cc(C(F)(F)F)cc(C(F)(F)F)c2)[C@H]1c1ccc(CO)cc1,0.976
6,C[C@]1(C(=O)NCc2ccccc2)c2ccccc2C(=O)N(Cc2cc(F)cc(C(F)(F)F)c2)[C@H]1c1ccc(CO)cc1,0.328
7,O=C1O[C@H](c2ccccc2)[C@H](c2ccccc2)N2[C@H]1[C@@H](C(=O)Nc1nc3ccccc3s1)[C@]1(C(=O)Nc3ccccc31)[C@H]2c1ccc(O)cc1,0.474
8,CN(C)CCCNC(=O)[C@@]1(Cc2ccccc2I)c2ccccc2C(=O)N(Cc2ccccc2C(F)(F)F)[C@H]1c1ccc(CO)cc1,-0.0554
9,CCCCCN1CC=CC23O[C@@H]4C=CCOC(=O)[C@@H]4[C@H]2C(=O)N(CCCO)[C@@H]3C1=O (stereo partly specified),0.811
10,C=C(CCCC)/C(=C/C[C@H](OC(C)=O)c1ccc(CO)o1)c1cnc2ccccc2c1,-0.237
11,CC(C)NC(=O)[C@@]1(Cc2ccccc2I)c2ccccc2C(=O)N(Cc2ccccc2)[C@H]1c1ccc(CO)cc1,-0.805
12,O=C1C2C=CC(C(O)c3ccc(B(O)O)cc3)N(Nc3ccccc3)C2C(=O)N1c1ccccc1 (stereo unspecified),0.428
13,O=C1C[C@]2(c3ccc([N+](=O)[O-])cc3)C(=O)N(CC(F)(F)F)c3cc(CO)ccc3[C@H]2N1CC12CC3CC(CC(C3)C1)C2,0.116
14,N#Cc1ccc(NN2C(C(O)c3cccs3)C=CC3C(=O)N(c4ccccc4)C(=O)C32)cc1 (stereo unspecified),-1.34
15,COCCOC(=O)N1C(=O)[C@@]2(c3cc(C#CCNC(N)=O)ccc31)[C@H](C(=O)N1CCc3cc(OC)c(OC)cc3C1)[C@H]1C(=O)O[C@H](c3ccccc3)[C@H](c3ccccc3)N1[C@@H]2c1ccc(OCCO)cc1,0.854
16,CC(=O)Nc1cc(Br)ccc1C(=O)O,-0.0103
17,C=CCOC(=O)[C@@H]1[C@H]2C(=O)O[C@H](c3ccccc3)[C@H](c3ccccc3)N2[C@H](c2ccc(OCCOC(=O)[C@@H]3C[C@@H]4C(=O)N[C@@H](Cc5ccccc5)C(=O)N4[C@@H]3c3cccc(OCCO)c3)cc2)[C@@]12C(=O)Nc1ccc(I)cc12,1.39
18,[N-]=[N+]=NCc1ccccc1C[C@]1(C(=O)O)N=C(c2ccc(OCCCO)cc2)O[C@H]1c1ccccc1CN=[N+]=[N-],-1.17

row,SMILES,z-score
1,NCCCCCNC(=O)[C@H]1C[C@H]2C(=O)NCC(=O)N2[C@H]1c1cccc(OCCO)c1,-0.155
2,COc1cc2c(cc1OC)CN(C(=O)[C@@H]1[C@H]3C(=O)O[C@H](c4ccccc4)[C@H](c4ccccc4)N3[C@H](c3ccccc3OCCO)[C@@]13C(=O)Nc1ccc(C#CCNC(N)=O)cc13)CC2,0.443
3,C=C(COC)C(=O)CC[C@H](OC(C)=O)c1cccc(OCCO)c1,0.513
4,CCOC(=O)C[C@H]1[C@H](OC(=O)Cc2ccc3c(c2)OCO3)[C@@H](NC(=O)C2CCCCC2)c2cc(OCCCO)ccc2N1C(=O)Cc1ccc(OC)cc1,-1.74
5,COCCOC(=O)N1C(=O)[C@@]2(c3cc(C#CCNC(N)=O)ccc31)[C@H](c1ccc(OCCO)cc1)N1[C@H](c3ccccc3)[C@H](c3ccccc3)OC(=O)[C@H]1[C@@H]2C(=O)N1CCc2cc(OC)c(OC)cc2C1,1.46
6,COCCOC(=O)N1C(=O)[C@@]2(c3cc(C#CC4(O)CCCCCC4)ccc31)[C@H](C(=O)N1CCCCCCC1)[C@H]1C(=O)O[C@H](c3ccccc3)[C@H](c3ccccc3)N1[C@@H]2c1ccccc1OCCO,1.41
7,C=C(COC)/C(=C/C[C@H](OC(=O)c1ccncc1)c1cccc(OCCO)c1)c1cc(C(=O)OC)ccc1OC,0.447
8,COc1c(C)cc(-c2cc3c(c(-c4ccc(Oc5ccccc5)cc4)n2)[Si](C(C)C)(C(C)C)OC3)cc1C,1.09
9,CCOC(=O)C1=CCC(c2ccc(C#N)cc2)N(S(=O)(=O)c2ccc(C)cc2)C1 (stereo unspecified),-0.0764
10,CCOC(=O)C1=C[C@@H](C(C)C)N(S(=O)(=O)c2ccc(C)cc2)[C@H]1c1ccc(C(C)C)cc1,0.129
11,CCOC(=O)C1=CCC(C(C)(C)C)N(S(=O)(=O)c2ccc(C)cc2)C1 (stereo unspecified),-0.792
12,CCCCC=C[C@@H](NC(=O)c1ccco1)c1ccccc1,0.529
13,CC(C)(C)N1CC=CC23O[C@@H]4C=CCOC(=O)[C@@H]4[C@H]2C(=O)N(CCCCCO)[C@@H]3C1=O (stereo partly specified),-0.256
14,O=C1C=CC(=O)[C@@H]2CC(COc3ccccc3)=C3[C@@H](CCc4ccccc4)OB(O)C[C@@H]3[C@H]12,0.168
15,Cc1ccccc1C(O)C1C=CC2C(=O)N(C)C(=O)C2N1N1CCCCC1 (stereo unspecified),0.299
16,CCOC(=O)C[C@H]1[C@H](OC(=O)c2ccc(C(=O)c3ccccc3)cc2)[C@@H](NC(=O)C2CCCCC2)c2cc(OCCCO)ccc2N1C(=O)c1ccccc1,-0.326
17,Cc1ccc(S[C@]2(C(=O)NCC(C)C)CC(=O)N(Cc3ccccc3Cl)[C@@H]2c2ccc(CO)cc2)cc1,-0.259
18,COc1cccc(C(=O)O[C@H]2CC[C@]3(C)C4=C(CCC3C2(C)C)[C@]2(C)CC[C@H]([C@H](C)CCCC(C)C)[C@@]2(C)CC4)c1 (stereo partly specified),-1.73
